Assay results taken from PubChem BioAssay (NCI).
“And” between values parts separate entries of the source, which are not always exact repeats. Identical values can stand only once. Compounds without any hit were thinned out: in the full panel of roughly 83,000, 20% have a hit.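 Note: values are percent growth. 100 is the growth of untreated cells, values between 100 and 0 indicate rising inhibition; between -100 and 0 indicates cell death.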 The source made the active and inactive calls. Rule for the calls: active = growth percent below 10; inactive = the rest.

test system: MDA-MB-468 breast; assay: NCI-60 one-dose screen, 48 h (100 = growth as untreated, 0 = no growth, -100 = all killed); conditions: 10 µM unless noted

Compound | growth
COc1cc(-c2n[nH]nc2-c2ccccn2)cc(OC)c1OC | 104% (inactive)
COc1cc(/C=C/C(C)=O)ccc1O | 100% (inactive) and 111% (inactive)
O=C(N/N=C/c1ccc(OC(F)F)c(OC2CCCC2)c1)c1cnn2c1NC(c1ccccc1)C2 (stereo unspecified) | 84% (inactive)
COc1ccc2c(C3=C(c4cn(C)c5ccccc45)C(=O)NC3=O)coc2c1 | 30.5% (inactive)
CCCCCCCCCCCCCCCCOCCCOP(=O)(O)C1CCCN(O)C1=O (stereo unspecified) | -7.42% (active)
O=C(/C(=N/O)S(=O)(=O)c1ccccc1)c1cccs1 | 101% (inactive)
S=c1[nH]c2cc(Cl)ccc2o1 | 99% (inactive)
CCCCCCCCc1cc(Cl)c(O)c(Cl)c1 | 119% (inactive)
c1cc2c(cc1-c1cnc3nonc3n1)OCO2 | 84.6% (inactive)
O=C(N/N=C/c1ccc(Cl)cc1)c1ccc(C(F)(F)F)nc1Nc1cccc(C(F)(F)F)c1 | 16.7% (inactive)
O=C(Nc1ccc(-c2nc3cc4ccccc4cc3[nH]2)cc1)c1cccc(Br)c1 | 48.3% (inactive)
CC(=O)c1c(/C=C/c2ccc(C)cc2)c2ccccc2[nH]c1=O | 110% (inactive)
Cc1cc(CSc2ccc(Cl)cc2)ccc1N | 102% (inactive)
Cc1c2cccnc2c(C)c2c1c1cc(CO)ccc1n2C | -48.7% (active)
O=C1Nc2ccccc2/C1=C\c1c(-c2ccccc2)nc2ccccn12 | 15.3% (inactive)
COc1ccc(CN2C(=O)/C(=C\c3cc(OC)c(OC)c(OC)c3)c3cc(OC)ccc32)cc1 | 14% (inactive)
